# Screens: PubChem BioAssay, National Center for Advancing Translational Sciences (NCATS)
# TRPV1 PAM: human TRPV1 potentiation; Q8NER1; TRPV1-expressing cells, Fluo-8 calcium influx, capsaicin EC20 potentiation; potentiation, % at 8.33 µM; actives 0.02% (n = 320,000); in the data active means potentiation above about 80%; inconclusive means between about 30% and that limit; further: 0% is about no effect
# Target sequence (Q8NER1 whole entry, looked up): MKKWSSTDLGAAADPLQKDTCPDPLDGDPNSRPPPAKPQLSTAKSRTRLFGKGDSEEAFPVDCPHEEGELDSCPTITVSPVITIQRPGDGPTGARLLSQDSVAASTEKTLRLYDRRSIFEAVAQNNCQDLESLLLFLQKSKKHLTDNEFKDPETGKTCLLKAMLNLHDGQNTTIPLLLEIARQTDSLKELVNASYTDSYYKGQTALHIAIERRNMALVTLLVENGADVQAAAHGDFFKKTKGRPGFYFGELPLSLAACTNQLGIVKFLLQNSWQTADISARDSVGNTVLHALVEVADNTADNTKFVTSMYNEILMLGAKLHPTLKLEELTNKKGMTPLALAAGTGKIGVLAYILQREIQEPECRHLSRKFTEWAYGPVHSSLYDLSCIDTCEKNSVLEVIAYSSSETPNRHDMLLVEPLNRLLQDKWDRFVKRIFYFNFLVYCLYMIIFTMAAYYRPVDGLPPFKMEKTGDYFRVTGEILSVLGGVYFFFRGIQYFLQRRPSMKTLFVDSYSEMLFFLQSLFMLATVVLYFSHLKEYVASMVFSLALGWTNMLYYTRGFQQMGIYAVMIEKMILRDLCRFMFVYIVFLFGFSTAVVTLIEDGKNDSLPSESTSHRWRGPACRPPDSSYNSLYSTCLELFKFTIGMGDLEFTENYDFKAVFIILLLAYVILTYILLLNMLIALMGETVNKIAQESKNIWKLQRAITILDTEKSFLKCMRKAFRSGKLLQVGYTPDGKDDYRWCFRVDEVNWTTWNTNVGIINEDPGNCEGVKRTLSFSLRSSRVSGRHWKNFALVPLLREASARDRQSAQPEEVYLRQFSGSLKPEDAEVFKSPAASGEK
#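 Fluo-8 calcium influx in TRPV1-expressing cells, kinetic read (ex 480/em 520 nm). Compound added and read 3 min for agonist activity, followed by capsaicin at EC20 final and 2 min further read for enhancement.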
# TRPV1 agonist: human TRPV1 agonism. TRPV1-expressing cells, Fluo-8 calcium influx, agonist mode. activation, % at 8.33 µM. actives 0.19% (n = 320,000). AID 540275; in the data active means activation above about 80%; inconclusive means between about 30% and that limit; further: 0% is about no effect
#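 Fluo-8 calcium influx in TRPV1-expressing cells, kinetic read (ex 480/em 520 nm). Compound added and read 3 min for agonist activity, followed by capsaicin at EC20 final and 2 min further read for enhancement.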
# D1 antagonist: blocks dopamine activation of the human D1 receptor; HEK293 TREx D1 cells, calcium flux, dopamine EC80; active compounds read low; activity change, negative = inhibition, % at 10 µM; actives 3.2% (n = 360,000); AID 504652; in the data active means activity change below about -30%; further: on the % scale 0 is the no-effect control and ±100 the full control effect
#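 Inducible Hek293 Trex D1 cells (tetracycline, overnight, 30 C). Calcium dye 30–90 min RT. Antagonist mode: EC80 dopamine added after 180 s compound read.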
# D1 agonist: agonists of human D1 dopamine receptor. AID 504660. activation, % at 2 µM. actives 1% (n = 360,000). P21728. HEK293 T-REx D1 cells, calcium flux, agonist mode; in the data active means activation above about 30%; further: 0% is about no effect
#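 Inducible HEK293 T-REx D1 cells, force-coupled to calcium signalling, were plated at 4000 cells/well with tetracycline and held overnight at 30 C. After no-wash calcium dye loading, compound-evoked calcium rise over 180 s flagged agonists.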
# D1 potentiator: potentiators of human D1 dopamine receptor; P21728; HEK293 TREx D1 cells, calcium flux, dopamine EC20 potentiation; potentiation, % at 10 µM; actives 0.036% (n = 360,000); in the data active means potentiation above about 30%; further: 0% is about no effect
# * marks the source's active call; other numbers are inactive results; ? = inconclusive; / = no result given. An excerpt weighted towards active compounds, which were near 4.2% of everything screened.
SMILES,TRPV1 PAM,TRPV1 agonist,D1 antagonist,D1 agonist,D1 potentiator
CCOc1ccccc1NC(c1nnc(-c2ccccc2)o1)c1ccc(F)cc1Cl (stereo not given),/,/,3.4,2.2,-3.4
CCCN1C[C@H](CSC)C[C@@H]2c3cccc4[nH]cc(c34)C[C@H]21,-19.6,6.8,-88.3*,51.0*,-5.9
N#Cc1ccc(OCC(=O)NCC2(N3CCCCC3)CCCCC2)cc1,4.0,-0.9,35.2,5.4,-2.8
Cc1ccc(NC(=O)NNC(=O)c2cc3ccccc3cc2O)cc1,7.4,5.0,-0.6,3.9,-2.2
COc1cccc2c1OCC(CN1CCN(CCC(C)C)C(CCO)C1)=C2 (stereo not given),-7.3,0.2,-30.5*,2.7,5.9
O=C(Nc1ccc(SC(F)F)cc1)c1ccc(F)cc1,-8.4,?,-36.6*,11.7,-11.4
CC(=O)c1ccc(N2CCN(S(=O)(=O)c3c(C)nc4sc(C)cn4c3=O)CC2)cc1,/,/,-12.2,1.5,-0.2
COC(=O)c1sccc1NC(=O)Nc1ccccc1OC,3.2,6.7,-80.0*,-1.1,-8.2
O=C(Cc1ccc(Cl)cc1)NNC(=S)NC(=O)c1cccs1,17.9,6.3,4.4,47.4*,-5.2
Nn1c(Cc2ccccc2)nc2cc(Cl)ccc2c1=O,95.0*,0.8,1.0,-1.5,-4.2
O=C(c1cc(-c2cccs2)on1)N1CCN(c2ccccc2)CC1,-11.2,4.0,-38.4*,4.9,-9.6
COc1ccc(CCC(=O)N2CCN(S(=O)(=O)c3cccc(Cl)c3)CC2)cc1,-4.2,3.6,-38.5*,-0.8,-4.3
COc1ccccc1CNC(=S)Nc1ccc(F)cc1,-16.3,19.4,7.5,8.3,-5.1
CCOc1cc(C(=O)Nc2ccc3nc(N4CCN(C)CC4)cc(C)c3c2)cc(OCC)c1OCC,/,/,-33.8*,0.0,0.5
COc1ccc2c(CC(=O)Nc3c(C)n(C)n(-c4ccccc4)c3=O)coc2c1,11.7,-6.2,-5.9,1.2,6.5
CC(=O)Nc1ccc(S(=O)(=O)NCc2cn3c(C)csc3n2)cc1,-3.5,3.7,-8.1,1.2,-0.3
COc1ccc(CNC(=O)C2CCN(C(=O)c3ccc(-n4ccc5ccccc54)s3)CC2)cc1,/,/,-5.0,5.5,-3.9
Cc1ccc(SCC(=O)Nc2ccc(N3CCN(C)CC3)c(F)c2)cc1,-7.1,14.8,-58.9*,4.4,-11.9
CC(C(=O)NC1CCCC1)N(C(=O)CS(=O)CC(=O)Nc1ccc(F)cc1)c1ccc2c(c1)OCCO2 (stereo not given),1.4,-5.1,-52.4*,-1.2,-0.4
Cn1nc(CC(=O)Nc2ccc3c(c2)OCCO3)c2ccccc2c1=O,81.2*,4.1,-21.9,14.1,-4.9
Cc1ccc(C(=O)NC(=S)NNC(=O)c2ccc([N+](=O)[O-])cc2)cc1,?,0.3,6.3,19.6,-6.0
COc1cc(-c2nnc(-c3ccc(N4CCOCC4)cc3)o2)cc(OC)c1OC,-6.3,1.3,-19.9,2.1,1.4
CC(C)COc1ccc(C(=O)Nc2sc3c(c2C(=O)O)CC(C)(C)OC3)cc1,-5.1,-2.1,-31.3*,3.3,-4.2
CC(C)C(NC(=O)c1ccc(F)cc1)C(=O)N1CCOCC1 (stereo not given),1.8,-1.1,-5.9,4.6,2.6
CCOc1ccc(-c2nonc2NC(=O)c2oc3ccc(Cl)cc3c2C)cc1,/,/,-31.7*,1.5,3.2
SMILES,TRPV1 PAM,TRPV1 agonist,D1 antagonist,D1 agonist,D1 potentiator
Cc1cccc(NC(=O)CSc2nc3c([nH]c4ccccc43)c(=O)n2C)c1C,/,/,-51.2*,1.6,0.6
CCC(C)c1ccc(NC(=S)NCc2ccccc2OC)cc1 (stereo not given),-11.9,83.2*,-5.4,1.9,-3.2
CCOc1cccc(=O)c2c(C)n(CC(=O)c3ccccc3)c(C)c12,-7.0,0.5,13.6,6.3,0.5
COc1ccc(C)cc1NC(=O)CCN1CC(C)OC(C)C1 (stereo not given),-3.6,0.7,-30.3*,0.7,-3.0
O=C(O)CC1c2ccccc2C=Cc2ccccc21,-26.1,2.3,-31.9*,0.1,-6.3
Cc1c(Br)cc(F)c([S+](=O)([O-])N2CCN([S+](=O)([O-])c3ccc4c(c3)OCCO4)CC2)c1F,/,/,-28.8,1.3,3.0
Cc1cc(Br)ccc1NC(=O)CN(C)C(=O)C1CSC2(C)CCC(=O)N12 (stereo not given),-10.4,-0.6,-33.1*,2.2,/
Cc1cc(C(=O)N2CCCC(Nc3ccccc3)C2)c2ccc(F)cc2n1 (stereo not given),-21.4,?,-33.3*,1.0,-23.0
